HepG2 tox = kills HepG2 cells in TGF-b inhibitor counter-screen | HepG2 CAGA-GFP viability, ATP luminescence, 18 h | Potency, µM (series often up to 46.1 µM), for the others: top-dose activity change, negative = cytotoxicity, hits mostly cytotoxic | 410,000 tested, 0.76% active; also: potency is read from the fitted curve at half-maximal effect
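CellTiter-Glo luminescence gave cytotoxicity after 18 hours at 37 degrees C. The cells were HepG2 CAGA-GFP in 1% FBS DMEM, stimulated with 500 pg/mL TGF-beta after compound addition. %Activity was normalised to no-cell wells (complete cell-killing) and DMSO (no toxicity), and curves were fitted and classified.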
IL1B secr inh = blocks inflammasome-driven IL-1 beta release | activity change, % at 57.5 µM | THP-1 LPS/ATP IL-1B secretion, AlphaLISA, 16 h; active compounds read low | 360,000 tested, 4.7% active; in the data active = activity change below about -50%; inconclusive = mostly about -30% to -49%; also: % is scaled to controls: 0 for no effect and ±100 for the full control effect
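Secreted IL-1B measured by AlphaLISA bead assay after 16 h compound exposure of THP-1 cells; compounds (final up to 57.5 uM) added 1 h before LPS (250 ng/mL) and ATP (1.25 mM) stimulation; lower signal means less secretion.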
TGFb inhibitor = inhibitors of TGF-b signaling. Potency, µM (top dose mostly 46.1 µM), for the others: at the top dose activity, negative = inhibition, most hits filed as inhibitors. 410,000 tested, 1.2% active. HepG2 CAGA-GFP TGF-b/SMAD3 reporter, GFP fluorescence, 18 h; TGF-beta stimulated, 500 pg/mL final. AID 588855; also: potency is read from the fitted curve at half-maximal effect; % is scaled to controls: 0 for no effect and ±100 for the full control effect; nearly all actives have a fitted effect of over 65% in size
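HEPG2 CAGA-GFP, 1000 cells/well; 2 h settle, 37 C; cpd via pin tool; TGF-b 500 pg/mL final; 18 h, 37 C; GFP imaging ex488/em500-530; %Activity normalised to -TGF-b and +DMSO controls; CRC fit, curve class.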
TDP1 cell noCPT = qHTS for Inhibitors of human tyrosyl-DNA phosphodiesterase 1 (TDP1): qHTS in cells in absence of CPT; AID 686978, 2013; 420,000 tested, 15% active; DT40 Tdp1-/- hTDP1 cells, no CPT, ATP luminescence, 48 h; Potency, µM (titrated, usually from 46.2 µM), for the others: at the highest dose activity change, negative = growth inhibition, hits mostly inhibitors; also: potency is read from the fitted curve at half-maximal effect; % is scaled to controls: 0 for no effect and ±100 for the full control effect; nearly all actives have a fitted effect of over 55% in size
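A cellular qHTS used chicken DT40 cells lacking endogenous Tdp1 but carrying stably transfected human TDP1. Compounds were applied without camptothecin, and cell growth kinetics were judged by ATP-dependent luminescence after ≥48 hr.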
TDP1 block = TDP1 (human) enzyme inhibition; Q9NUW8; recombinant TDP1, AlphaScreen DNA substrate cleavage; Potency, µM (titrated, usually from 130 µM), for the others: at the highest dose activity change, negative = inhibition, actives largely listed as inhibitors; 350,000 tested, 0.28% active; AID 485290; also: potency is read from the fitted curve at half-maximal effect; % is scaled to controls: 0 for no effect and ±100 for the full control effect; nearly all actives have a fitted effect of over 40% in size
Target sequence (Q9NUW8 whole entry, looked up): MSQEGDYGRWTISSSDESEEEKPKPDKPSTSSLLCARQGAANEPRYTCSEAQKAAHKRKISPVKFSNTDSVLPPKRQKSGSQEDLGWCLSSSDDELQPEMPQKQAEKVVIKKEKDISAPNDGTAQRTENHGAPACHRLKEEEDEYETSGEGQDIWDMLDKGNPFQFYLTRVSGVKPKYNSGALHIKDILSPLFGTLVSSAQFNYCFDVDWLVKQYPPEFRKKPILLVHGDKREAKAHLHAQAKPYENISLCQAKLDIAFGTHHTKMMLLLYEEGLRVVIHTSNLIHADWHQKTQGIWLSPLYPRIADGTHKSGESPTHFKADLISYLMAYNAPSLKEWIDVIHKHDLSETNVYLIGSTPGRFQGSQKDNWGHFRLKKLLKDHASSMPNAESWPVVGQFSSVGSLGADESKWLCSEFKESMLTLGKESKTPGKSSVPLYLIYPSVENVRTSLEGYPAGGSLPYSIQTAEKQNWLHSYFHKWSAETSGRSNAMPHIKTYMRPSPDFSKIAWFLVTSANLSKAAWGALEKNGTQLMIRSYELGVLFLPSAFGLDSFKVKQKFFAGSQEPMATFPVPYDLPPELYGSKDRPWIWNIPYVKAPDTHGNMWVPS
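Recombinant E. coli-expressed Tdp1 (1 nM) preincubated with compound 15 min at RT, then 5'-biotin/3'-phosphotyrosine-FITC DNA substrate (15 nM) added for 5 min. AlphaScreen beads (10 ug/ml) added, 10 min RT; tyrosine-FITC cleavage read as signal loss.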
TDP1 cell CPT = DT40-hTDP1 cell growth loss with CPT. Potency, µM (doses to about 46.2 µM), inactives show top-dose activity change, negative = growth inhibition, usual class: inhibitors. chicken DT40 Tdp1-/-;hTDP1 cells + 20 nM CPT, ATP luminescence, 48 h. 420,000 tested, 12% active; also: potency is read from the fitted curve at half-maximal effect; % is scaled to controls: 0 for no effect and ±100 for the full control effect; nearly all actives have a fitted effect of over 55% in size
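Chicken DT40 Tdp1-/- cells complemented with human TDP1, 400 cells/well, exposed to compounds plus 20 nM camptothecin for at least 48 h at 37 C; viability read as ATP content by CellTiter-Glo luminescence.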
An asterisk follows results filed as active; [ ] = remark or other dose. Hits are enriched below; roughly 18% of the tested compounds scored in any of these assays. Unless noted, calls follow the shape of the dose curve; as a rule, active = well fitted curve in the direction sought with a large enough effect; inconclusive = small, poorly fitted or top-dose-only effect, or another doubt; inactive = no such curve, though single readings can be large; an effect the other way counts as inactive or inconclusive.

What do the screens show for `O=C(CCCCCn1c(=O)c2sccc2n(Cc2ccccc2Cl)c1=O)NCc1ccc2c(c1)OCO2`?
HepG2 tox: -1%; TGFb inhibitor: -2%; TDP1 cell noCPT: -26%; TDP1 block: 7%; TDP1 cell CPT: -22%

How did Oc1cc2c(cc1O)[C@@H](c1ccccc1)CNCC2 do in these assays?
HepG2 tox: -24%; IL1B secr inh: 17; TGFb inhibitor: -29%; TDP1 cell noCPT: inconclusive; TDP1 block: 0%; TDP1 cell CPT: inconclusive

What do the screens show for `O=C1OC(c2ccco2)=N/C1=C\c1ccc(-c2cccc(C(F)(F)F)c2)o1`?
HepG2 tox: 2%; IL1B secr inh: 0; TGFb inhibitor: 15%; TDP1 cell noCPT: 23µM*; TDP1 block: -3%; TDP1 cell CPT: inconclusive

Results for C/C(=N\Nc1nc(C)cc(-c2ccccc2)n1)c1cccc(N)c1 ?
HepG2 tox: -60%; IL1B secr inh: 5; TGFb inhibitor: inconclusive; TDP1 cell noCPT: 21µM*; TDP1 cell CPT: inconclusive

Results for C/C(Cl)=C\COc1cc(C)nc2c(Br)cccc12 ?
HepG2 tox: -2%; IL1B secr inh: 6; TGFb inhibitor: 2%; TDP1 cell noCPT: 29µM*; TDP1 block: -3%; TDP1 cell CPT: -2%

What do the screens show for `COc1ccc(S(=O)(=O)N2CCCCC2)cc1NC(=O)COC(=O)c1ccco1`?
HepG2 tox: 7%; IL1B secr inh: 0; TGFb inhibitor: 11%; TDP1 cell noCPT: -11%; TDP1 block: 0%; TDP1 cell CPT: -1%

What do the screens show for `CCC(=O)c1cc(F)c(N2CCN(S(=O)(=O)c3ccc(C)cc3)CC2)cc1C`?
HepG2 tox: -35%; IL1B secr inh: -9; TGFb inhibitor: -12%; TDP1 cell noCPT: 21µM*; TDP1 block: 2%; TDP1 cell CPT: inconclusive

How did CCCCCCCCCC[n+]1cccc2c3ccccc3ccc21 do in these assays?
HepG2 tox: 11µM*; IL1B secr inh: 0; TGFb inhibitor: 13µM*; TDP1 cell noCPT: 0.15µM*; TDP1 block: 6%; TDP1 cell CPT: 0.33µM*

How did Cc1cc(C)c(NC(=O)CSc2nc3c([nH]c4ccccc43)c(=O)n2C)c(C)c1 do in these assays?
HepG2 tox: -19%; TGFb inhibitor: -15%; TDP1 cell noCPT: inconclusive; TDP1 block: -4%; TDP1 cell CPT: inconclusive

Results for CC1Sc2ccc(C(=O)Nc3ccc(S(=O)(=O)N(C)C)cc3)cc2NC1=O (stereo not drawn) ?
HepG2 tox: -19%; IL1B secr inh: 25; TGFb inhibitor: -18%; TDP1 cell noCPT: inconclusive; TDP1 cell CPT: inconclusive

What do the screens show for `CCOc1cc2c3c(c1)C(C)CC(C)(C)N3C(=O)C2=O` (stereo not drawn)?
HepG2 tox: -46%; IL1B secr inh: -15; TGFb inhibitor: -11%; TDP1 cell noCPT: 18µM*; TDP1 block: 0%; TDP1 cell CPT: inconclusive

What do the screens show for `CCCCc1c(-c2ccccc2OC)ncn1CCc1cccc(F)c1`?
IL1B secr inh: -16; TDP1 cell noCPT: 21µM*; TDP1 cell CPT: 16µM*

Results for Cc1ccnc2c(N3C(=O)C4C5c6ccccc6C(c6ccccc65)C4C3=O)cccc12 (stereo not drawn) ?
HepG2 tox: -2%; IL1B secr inh: inconclusive; TGFb inhibitor: inconclusive; TDP1 cell noCPT: 16µM*; TDP1 block: 1%; TDP1 cell CPT: 21µM*

How did CN(C)c1ccc(CN(C(=O)c2cccs2)C2CCS(=O)(=O)C2)cc1 (stereo not drawn) do in these assays?
HepG2 tox: 5%; IL1B secr inh: -17; TGFb inhibitor: 0%; TDP1 cell noCPT: -11%; TDP1 block: 10%; TDP1 cell CPT: 5%

How did COc1ccc(CN(C)S(=O)(=O)c2ccc3c(c2)OCCO3)cc1 do in these assays?
HepG2 tox: 2%; IL1B secr inh: 10; TGFb inhibitor: 2%; TDP1 cell noCPT: -6%; TDP1 block: 2%; TDP1 cell CPT: -15%

Results for O=C(O)c1cc2c(cc1NC(=O)C1CCCC1)OCCO2 ?
HepG2 tox: 13%; IL1B secr inh: 16; TGFb inhibitor: 37%; TDP1 cell noCPT: -10%; TDP1 block: 0%[56.1 µM]; TDP1 cell CPT: 2%

Results for O=C(CSCc1cc(=O)n2ccsc2n1)Nc1ccccc1 ?
HepG2 tox: 16%; IL1B secr inh: 4; TGFb inhibitor: 14%; TDP1 cell noCPT: 12%; TDP1 block: 1%; TDP1 cell CPT: 0%

How did CCOc1ccc(N2C(=O)/C(=C\c3ccccc3OC)S(=O)(=O)C2c2cccc([N+](=O)[O-])c2)cc1 (stereo not drawn) do in these assays?
HepG2 tox: -38%; IL1B secr inh: -7; TGFb inhibitor: -1%; TDP1 cell noCPT: 16µM*; TDP1 block: 3%; TDP1 cell CPT: 15µM*

How did Cc1ccc2c(c1)C1(C)C(C(C)(C)N2C=O)C1(Cl)Cl (stereo not drawn) do in these assays?
HepG2 tox: -14%; IL1B secr inh: -6; TGFb inhibitor: -19%; TDP1 cell noCPT: 10µM*; TDP1 cell CPT: -23%

What do the screens show for `Cc1ccc(CNC(=O)[C@]2(C)CCC[C@@]3(C)C4CC[C@@]5(C)C[C@]4(CCC32)CC5=O)cc1` (stereo partly drawn)?
HepG2 tox: -10%; IL1B secr inh: 29; TGFb inhibitor: inconclusive; TDP1 cell noCPT: inconclusive; TDP1 block: 2%; TDP1 cell CPT: inconclusive

What do the screens show for `O=S(=O)(Nc1nnc(-c2ccccc2)s1)c1ccc(Cl)cc1`?
HepG2 tox: -38%; IL1B secr inh: 9; TGFb inhibitor: inconclusive; TDP1 cell noCPT: 16µM*; TDP1 block: 6%; TDP1 cell CPT: inconclusive

What do the screens show for `COc1ccccc1CC(=O)NNC(=O)c1ccco1`?
HepG2 tox: 20%; IL1B secr inh: 6; TGFb inhibitor: 9%; TDP1 cell noCPT: 4%; TDP1 block: 11%[0.0935 µM]; TDP1 cell CPT: -3%

High-throughput results deposited in PubChem by National Center for Advancing Translational Sciences (NCATS).
